Measured values: paper PMC7862700, “An all-to-all approach to the identification of sequence-specific readers for epigenetic DNA modifications on cytosine”

Columns and labels:
Assay in all cases: DAPPL (digital affinity profiling via proximity ligation, sequencing); 10 mM Tris-HCl pH 7.5, 50 mM NaCl, 1 mM DTT, 4% glycerol, room temperature, 30 min; GST-TFs on glutathione beads, 16-mer random dsDNA library, 0.1% formaldehyde crosslink after washing; high values mean tight binding
FLI1 = biological target: T1, FLI1 (Homo sapiens, UniProt Q01543 1-452); details: protein: recombinant; tags: N-terminal GST; dsDNA, one strand shown
T1 sequence: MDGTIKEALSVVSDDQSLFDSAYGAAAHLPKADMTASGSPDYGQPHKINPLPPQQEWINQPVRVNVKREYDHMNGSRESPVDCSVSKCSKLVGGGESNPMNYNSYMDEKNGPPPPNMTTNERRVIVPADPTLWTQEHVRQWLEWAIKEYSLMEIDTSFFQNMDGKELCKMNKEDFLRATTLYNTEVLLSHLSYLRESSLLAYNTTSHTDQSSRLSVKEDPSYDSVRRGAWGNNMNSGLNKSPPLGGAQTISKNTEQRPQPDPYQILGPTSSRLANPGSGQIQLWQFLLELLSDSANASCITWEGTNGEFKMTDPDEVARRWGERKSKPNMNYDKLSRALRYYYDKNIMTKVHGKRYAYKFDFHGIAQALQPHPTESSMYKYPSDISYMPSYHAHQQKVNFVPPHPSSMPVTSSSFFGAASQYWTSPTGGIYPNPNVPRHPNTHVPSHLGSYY
Summary of the method: (§1)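 Human transcription factors fused to GST were expressed in yeast, captured on glutathione beads, given DNA barcodes and pooled with a GST-only negative control. Pools were incubated with 200 nmole of a 16-mer random double-stranded DNA library in Tris/NaCl/DTT/glycerol buffer at room temperature for 30 min. They were then washed, crosslinked with 0.1% formaldehyde, proximity-ligated (BsaI/T4 ligase, 1 h, 37 °C), PCR-amplified and sequenced on an Illumina NextSeq500. Binding signal is each 6-mer's read frequency for a factor divided by its frequency for the GST control.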

ELK1 = biological target: T2, ELK1 (Homo sapiens, UniProt P19419 1-428); details: protein: recombinant; tags: N-terminal GST; dsDNA, one strand shown
T2 sequence: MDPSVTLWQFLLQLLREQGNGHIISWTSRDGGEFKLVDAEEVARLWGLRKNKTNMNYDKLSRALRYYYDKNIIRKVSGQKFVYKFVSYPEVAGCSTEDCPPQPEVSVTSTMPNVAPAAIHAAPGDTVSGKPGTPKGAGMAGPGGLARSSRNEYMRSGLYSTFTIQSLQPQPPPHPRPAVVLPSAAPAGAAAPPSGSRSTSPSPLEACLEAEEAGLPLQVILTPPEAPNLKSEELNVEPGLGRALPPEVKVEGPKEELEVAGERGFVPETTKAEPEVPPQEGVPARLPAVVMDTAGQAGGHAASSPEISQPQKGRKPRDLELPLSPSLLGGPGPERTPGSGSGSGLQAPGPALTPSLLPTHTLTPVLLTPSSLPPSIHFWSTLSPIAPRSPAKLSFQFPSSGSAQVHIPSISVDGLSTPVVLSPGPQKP
Summary of the method: as §1

GABPA = biological target: T3, GABPA (Homo sapiens, UniProt Q06546 1-454); details: protein: recombinant; tags: N-terminal GST; dsDNA, one strand shown
T3 sequence: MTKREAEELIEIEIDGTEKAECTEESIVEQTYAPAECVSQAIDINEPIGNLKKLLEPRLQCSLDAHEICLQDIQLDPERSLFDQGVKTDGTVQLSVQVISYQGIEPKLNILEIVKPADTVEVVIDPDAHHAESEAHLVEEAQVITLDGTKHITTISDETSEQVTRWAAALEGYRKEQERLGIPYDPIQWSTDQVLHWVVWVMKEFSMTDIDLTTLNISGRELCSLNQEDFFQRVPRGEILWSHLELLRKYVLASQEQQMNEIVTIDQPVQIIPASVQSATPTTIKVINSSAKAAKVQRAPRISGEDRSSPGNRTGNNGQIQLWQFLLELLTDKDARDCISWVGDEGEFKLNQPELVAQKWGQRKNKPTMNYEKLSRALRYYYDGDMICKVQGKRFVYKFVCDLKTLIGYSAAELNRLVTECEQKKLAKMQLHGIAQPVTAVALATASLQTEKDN
Summary of the method: as §1

ERG = biological target: T4, ERG (Homo sapiens, UniProt P11308 1-479); details: protein: recombinant; tags: N-terminal GST; dsDNA, one strand shown
T4 sequence: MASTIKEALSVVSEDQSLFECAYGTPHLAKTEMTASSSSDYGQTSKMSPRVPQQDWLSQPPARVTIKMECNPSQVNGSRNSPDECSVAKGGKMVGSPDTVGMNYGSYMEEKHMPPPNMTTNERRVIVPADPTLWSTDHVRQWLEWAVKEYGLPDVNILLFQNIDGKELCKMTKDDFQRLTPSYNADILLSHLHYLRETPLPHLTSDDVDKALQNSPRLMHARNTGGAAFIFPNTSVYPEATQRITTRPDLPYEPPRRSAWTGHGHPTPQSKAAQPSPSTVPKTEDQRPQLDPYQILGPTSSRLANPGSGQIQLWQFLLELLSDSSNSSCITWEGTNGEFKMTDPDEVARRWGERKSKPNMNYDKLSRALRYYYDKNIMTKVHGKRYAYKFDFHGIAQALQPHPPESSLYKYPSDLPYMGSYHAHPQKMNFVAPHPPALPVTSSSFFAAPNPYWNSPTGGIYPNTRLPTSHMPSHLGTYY
Summary of the method: as §1

ELF1 = ELF1 (Homo sapiens, UniProt P32519 1-619); details: protein: recombinant; tags: N-terminal GST; dsDNA, one strand shown
Chain of ELF1 (P32519 whole entry): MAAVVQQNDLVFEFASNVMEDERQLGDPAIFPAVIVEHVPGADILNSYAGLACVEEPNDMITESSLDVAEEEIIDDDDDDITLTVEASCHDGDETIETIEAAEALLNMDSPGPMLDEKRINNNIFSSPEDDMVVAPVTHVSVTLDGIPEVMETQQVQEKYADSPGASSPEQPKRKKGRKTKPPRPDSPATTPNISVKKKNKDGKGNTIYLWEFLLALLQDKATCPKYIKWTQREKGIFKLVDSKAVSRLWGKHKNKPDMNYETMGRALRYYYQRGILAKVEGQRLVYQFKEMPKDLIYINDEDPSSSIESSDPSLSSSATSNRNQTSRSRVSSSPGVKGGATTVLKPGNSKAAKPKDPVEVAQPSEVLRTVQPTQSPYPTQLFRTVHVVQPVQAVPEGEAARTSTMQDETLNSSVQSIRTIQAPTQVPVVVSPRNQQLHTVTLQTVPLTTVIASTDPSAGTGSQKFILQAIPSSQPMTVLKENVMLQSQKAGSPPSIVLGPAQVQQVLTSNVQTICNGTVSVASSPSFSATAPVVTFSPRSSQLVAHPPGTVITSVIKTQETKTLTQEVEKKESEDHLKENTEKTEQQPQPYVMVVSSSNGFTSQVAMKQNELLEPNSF
Summary of the method: as §1

EHF = biological target: T5, EHF (Homo sapiens, UniProt Q9NZC4 1-300); details: protein: recombinant; tags: N-terminal GST; dsDNA, one strand shown
T5 sequence: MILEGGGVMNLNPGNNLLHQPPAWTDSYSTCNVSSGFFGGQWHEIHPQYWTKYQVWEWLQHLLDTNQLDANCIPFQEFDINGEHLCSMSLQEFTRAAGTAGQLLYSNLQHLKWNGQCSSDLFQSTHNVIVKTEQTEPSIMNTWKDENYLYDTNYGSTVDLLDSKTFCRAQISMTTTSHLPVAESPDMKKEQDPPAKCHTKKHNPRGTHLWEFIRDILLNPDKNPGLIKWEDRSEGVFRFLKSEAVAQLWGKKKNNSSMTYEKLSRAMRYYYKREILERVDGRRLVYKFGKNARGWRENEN
Summary of the method: as §1

SPI1 = SPI1 (Homo sapiens, UniProt P17947 1-270); details: protein: recombinant; tags: N-terminal GST; dsDNA, one strand shown
Summary of the method: as §1

SPIB = SPIB (Homo sapiens, UniProt Q01892 1-262); details: protein: recombinant; tags: N-terminal GST; dsDNA, one strand shown
Chain of SPIB (Q01892 whole entry): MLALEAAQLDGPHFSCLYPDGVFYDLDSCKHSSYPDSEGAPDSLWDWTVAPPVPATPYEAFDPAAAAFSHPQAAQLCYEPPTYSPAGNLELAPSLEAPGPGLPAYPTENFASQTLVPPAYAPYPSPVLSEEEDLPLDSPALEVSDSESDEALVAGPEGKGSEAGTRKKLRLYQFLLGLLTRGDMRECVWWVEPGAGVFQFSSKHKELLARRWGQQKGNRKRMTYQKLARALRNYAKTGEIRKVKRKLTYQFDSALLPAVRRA
Summary of the method: as §1

ELK3 = biological target: T6, ELK3 (Homo sapiens, UniProt P41970 1-407); details: protein: recombinant; tags: N-terminal GST; dsDNA, one strand shown
T6 sequence: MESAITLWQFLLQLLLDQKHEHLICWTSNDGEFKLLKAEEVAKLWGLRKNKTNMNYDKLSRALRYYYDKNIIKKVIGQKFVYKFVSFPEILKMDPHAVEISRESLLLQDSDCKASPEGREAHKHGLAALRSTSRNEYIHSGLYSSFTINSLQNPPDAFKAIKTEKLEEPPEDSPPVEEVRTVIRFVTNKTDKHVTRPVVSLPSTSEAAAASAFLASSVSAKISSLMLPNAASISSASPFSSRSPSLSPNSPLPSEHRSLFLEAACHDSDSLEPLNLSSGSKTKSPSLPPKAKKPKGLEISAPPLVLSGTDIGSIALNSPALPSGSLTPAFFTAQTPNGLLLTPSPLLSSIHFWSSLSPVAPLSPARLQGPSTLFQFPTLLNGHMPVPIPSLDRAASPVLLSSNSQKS
Summary of the method: as §1

FEV = biological target: T7, FEV (Homo sapiens, UniProt Q99581 1-238); details: protein: recombinant; tags: N-terminal GST; dsDNA, one strand shown
T7 sequence: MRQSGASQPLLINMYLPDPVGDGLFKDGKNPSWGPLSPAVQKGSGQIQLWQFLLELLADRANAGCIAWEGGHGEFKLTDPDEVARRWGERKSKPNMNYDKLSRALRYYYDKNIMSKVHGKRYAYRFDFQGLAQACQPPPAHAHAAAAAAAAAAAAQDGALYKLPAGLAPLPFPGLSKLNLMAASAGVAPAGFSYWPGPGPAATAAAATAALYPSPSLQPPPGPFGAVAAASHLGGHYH
Summary of the method: as §1

ETV5 = ETV5 (Homo sapiens, UniProt P41161 1-510); details: protein: recombinant; tags: N-terminal GST; dsDNA, one strand shown
Chain of ETV5 (P41161 whole entry): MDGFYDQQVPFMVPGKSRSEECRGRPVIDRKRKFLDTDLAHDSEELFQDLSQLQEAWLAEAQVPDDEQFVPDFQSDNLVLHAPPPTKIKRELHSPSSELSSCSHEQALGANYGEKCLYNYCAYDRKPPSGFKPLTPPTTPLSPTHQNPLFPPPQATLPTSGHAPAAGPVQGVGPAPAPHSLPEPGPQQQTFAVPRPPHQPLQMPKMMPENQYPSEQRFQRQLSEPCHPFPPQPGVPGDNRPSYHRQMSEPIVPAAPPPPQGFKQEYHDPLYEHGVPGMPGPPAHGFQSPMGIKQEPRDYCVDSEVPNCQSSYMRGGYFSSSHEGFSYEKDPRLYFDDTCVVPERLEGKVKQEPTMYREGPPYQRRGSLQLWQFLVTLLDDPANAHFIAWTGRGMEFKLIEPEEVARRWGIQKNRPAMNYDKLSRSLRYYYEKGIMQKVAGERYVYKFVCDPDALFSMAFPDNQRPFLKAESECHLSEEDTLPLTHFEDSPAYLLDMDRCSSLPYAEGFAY
Summary of the method: as §1

HSF1 = HSF1 (Homo sapiens, UniProt Q00613 1-529); details: protein: recombinant; tags: N-terminal GST; chain copies: 3; dsDNA, one strand shown
Chain of HSF1 (Q00613 whole entry): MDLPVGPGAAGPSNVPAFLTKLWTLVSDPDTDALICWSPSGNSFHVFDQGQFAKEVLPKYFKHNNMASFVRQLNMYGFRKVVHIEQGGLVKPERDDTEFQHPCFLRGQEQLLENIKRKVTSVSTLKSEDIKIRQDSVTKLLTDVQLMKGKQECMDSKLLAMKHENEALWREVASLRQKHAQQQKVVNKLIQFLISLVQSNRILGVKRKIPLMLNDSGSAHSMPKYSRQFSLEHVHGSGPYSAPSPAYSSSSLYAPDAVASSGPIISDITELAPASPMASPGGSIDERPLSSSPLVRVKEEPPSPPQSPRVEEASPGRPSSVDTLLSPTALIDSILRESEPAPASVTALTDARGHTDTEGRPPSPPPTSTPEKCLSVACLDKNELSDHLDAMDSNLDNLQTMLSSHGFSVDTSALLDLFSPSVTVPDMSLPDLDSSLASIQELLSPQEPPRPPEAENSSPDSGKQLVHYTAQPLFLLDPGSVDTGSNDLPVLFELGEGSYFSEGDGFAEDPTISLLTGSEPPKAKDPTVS
Summary of the method: as §1

SPIC = biological target: T8, SPIC (Homo sapiens, UniProt Q8N5J4 1-248); details: protein: recombinant; tags: N-terminal GST; dsDNA, one strand shown
T8 sequence: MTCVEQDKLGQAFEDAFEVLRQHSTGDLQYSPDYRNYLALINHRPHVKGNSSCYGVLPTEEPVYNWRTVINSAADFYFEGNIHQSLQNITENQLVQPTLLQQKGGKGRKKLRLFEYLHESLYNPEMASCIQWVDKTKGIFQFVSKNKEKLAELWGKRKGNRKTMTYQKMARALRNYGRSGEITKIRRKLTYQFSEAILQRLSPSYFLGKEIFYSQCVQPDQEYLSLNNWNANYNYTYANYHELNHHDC
Summary of the method: as §1

ELF4 = ELF4 (Homo sapiens, UniProt Q99607 1-663); details: protein: recombinant; tags: N-terminal GST; dsDNA, one strand shown
Chain of ELF4 (Q99607 whole entry): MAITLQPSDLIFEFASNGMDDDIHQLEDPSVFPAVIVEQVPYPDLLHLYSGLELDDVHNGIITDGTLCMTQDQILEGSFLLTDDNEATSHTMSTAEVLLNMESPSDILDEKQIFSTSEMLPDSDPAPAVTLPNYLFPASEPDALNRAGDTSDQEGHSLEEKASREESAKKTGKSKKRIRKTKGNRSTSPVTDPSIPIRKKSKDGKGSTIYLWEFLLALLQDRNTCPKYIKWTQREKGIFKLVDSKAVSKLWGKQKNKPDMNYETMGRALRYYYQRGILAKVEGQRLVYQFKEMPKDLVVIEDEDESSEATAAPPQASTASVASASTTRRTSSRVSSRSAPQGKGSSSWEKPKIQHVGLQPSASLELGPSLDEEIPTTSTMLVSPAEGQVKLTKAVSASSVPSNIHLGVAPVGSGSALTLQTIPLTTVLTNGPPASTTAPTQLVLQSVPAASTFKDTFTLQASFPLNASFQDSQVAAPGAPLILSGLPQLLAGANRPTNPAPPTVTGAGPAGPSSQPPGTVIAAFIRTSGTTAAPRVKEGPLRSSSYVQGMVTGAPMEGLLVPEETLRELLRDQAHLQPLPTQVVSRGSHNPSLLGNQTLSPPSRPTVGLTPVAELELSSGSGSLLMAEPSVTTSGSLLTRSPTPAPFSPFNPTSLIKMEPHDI
Summary of the method: as §1

ELK4 = biological target: T9, ELK4 (Homo sapiens, UniProt P28324-2 1-405); details: protein: recombinant; tags: N-terminal GST; dsDNA, one strand shown
T9 sequence: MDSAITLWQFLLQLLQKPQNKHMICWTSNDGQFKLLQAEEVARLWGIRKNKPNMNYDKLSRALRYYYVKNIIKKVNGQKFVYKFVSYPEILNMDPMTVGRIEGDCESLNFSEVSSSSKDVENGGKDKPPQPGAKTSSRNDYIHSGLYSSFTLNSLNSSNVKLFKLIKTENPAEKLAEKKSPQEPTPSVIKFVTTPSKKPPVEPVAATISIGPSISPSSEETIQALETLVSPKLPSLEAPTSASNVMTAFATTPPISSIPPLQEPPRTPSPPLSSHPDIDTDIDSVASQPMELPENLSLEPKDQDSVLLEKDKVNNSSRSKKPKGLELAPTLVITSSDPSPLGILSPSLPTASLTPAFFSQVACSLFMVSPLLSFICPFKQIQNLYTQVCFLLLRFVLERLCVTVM
Summary of the method: as §1

ETV2 = biological target: T10, ETV2 (Homo sapiens, UniProt O00321 1-342); details: protein: recombinant; tags: N-terminal GST; dsDNA, one strand shown
T10 sequence: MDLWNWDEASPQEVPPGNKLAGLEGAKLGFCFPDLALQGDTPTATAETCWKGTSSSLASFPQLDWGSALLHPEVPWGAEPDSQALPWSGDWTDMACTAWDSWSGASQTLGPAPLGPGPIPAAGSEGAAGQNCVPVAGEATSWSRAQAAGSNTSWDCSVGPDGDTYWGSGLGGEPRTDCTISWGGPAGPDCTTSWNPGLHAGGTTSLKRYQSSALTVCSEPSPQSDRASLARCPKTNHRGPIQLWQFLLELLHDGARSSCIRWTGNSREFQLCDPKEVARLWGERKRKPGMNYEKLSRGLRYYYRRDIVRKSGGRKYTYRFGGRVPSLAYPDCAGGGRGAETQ
Summary of the method: as §1

ELF3 = biological target: T11, ELF3 (Homo sapiens, UniProt P78545 1-371); details: protein: recombinant; tags: N-terminal GST; dsDNA, one strand shown
T11 sequence: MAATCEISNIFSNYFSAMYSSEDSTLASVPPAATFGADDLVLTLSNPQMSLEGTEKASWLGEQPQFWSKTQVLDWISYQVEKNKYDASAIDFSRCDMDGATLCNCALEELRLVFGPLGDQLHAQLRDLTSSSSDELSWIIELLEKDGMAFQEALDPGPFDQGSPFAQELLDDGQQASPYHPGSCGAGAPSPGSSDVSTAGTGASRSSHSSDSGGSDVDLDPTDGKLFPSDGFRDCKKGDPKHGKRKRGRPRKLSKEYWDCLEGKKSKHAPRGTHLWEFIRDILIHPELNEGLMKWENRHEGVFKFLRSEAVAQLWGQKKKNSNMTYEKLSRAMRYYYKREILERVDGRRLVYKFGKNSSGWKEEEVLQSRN
Summary of the method: as §1

CRX = CRX (Homo sapiens, UniProt O43186 1-299); details: protein: recombinant; tags: N-terminal GST; dsDNA, one strand shown
Chain of CRX (O43186 whole entry): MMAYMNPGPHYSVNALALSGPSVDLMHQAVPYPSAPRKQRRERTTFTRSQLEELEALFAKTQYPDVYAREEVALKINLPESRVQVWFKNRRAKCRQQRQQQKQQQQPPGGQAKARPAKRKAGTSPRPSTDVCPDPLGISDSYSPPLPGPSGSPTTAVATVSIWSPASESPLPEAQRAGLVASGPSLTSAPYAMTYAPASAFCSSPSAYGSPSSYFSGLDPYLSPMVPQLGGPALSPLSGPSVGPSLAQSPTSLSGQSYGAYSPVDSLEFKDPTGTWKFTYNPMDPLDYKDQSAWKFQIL
Summary of the method: as §1

ETV1 = ETV1 (Homo sapiens, UniProt P50549 1-477); details: protein: recombinant; tags: N-terminal GST; dsDNA, one strand shown
Chain of ETV1 (P50549 whole entry): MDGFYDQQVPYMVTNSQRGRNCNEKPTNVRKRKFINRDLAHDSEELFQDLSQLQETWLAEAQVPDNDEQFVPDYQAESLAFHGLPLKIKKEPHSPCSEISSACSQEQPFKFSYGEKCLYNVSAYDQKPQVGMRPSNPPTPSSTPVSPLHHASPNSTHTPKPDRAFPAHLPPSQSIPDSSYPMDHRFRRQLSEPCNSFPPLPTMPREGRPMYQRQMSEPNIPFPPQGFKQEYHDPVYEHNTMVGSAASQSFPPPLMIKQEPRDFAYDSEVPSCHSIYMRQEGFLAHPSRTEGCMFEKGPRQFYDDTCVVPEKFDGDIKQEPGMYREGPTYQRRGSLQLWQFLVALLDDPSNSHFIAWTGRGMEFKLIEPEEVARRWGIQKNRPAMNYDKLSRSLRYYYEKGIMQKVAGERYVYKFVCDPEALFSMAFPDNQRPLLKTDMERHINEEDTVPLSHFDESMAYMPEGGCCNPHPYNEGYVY
Summary of the method: as §1

ACCCAT was tested, and the binding signal (FLI1) was 1.18 fold enrichment (6-mer frequency, TF over GST control), the binding signal (ELK1) was 1.21 fold enrichment (6-mer frequency, TF over GST control) and the binding signal (GABPA) was 1.33 fold enrichment (6-mer frequency, TF over GST control). The binding signal (ERG) was 1.23 fold enrichment (6-mer frequency, TF over GST control), the binding signal (ELF1) was 1.25 fold enrichment (6-mer frequency, TF over GST control) and the binding signal (EHF) was 1.16 fold enrichment (6-mer frequency, TF over GST control). For the same sequence, the binding signal (SPI1) was 1.17 fold enrichment (6-mer frequency, TF over GST control), the binding signal (SPIB) was 1.33 fold enrichment (6-mer frequency, TF over GST control) and the binding signal (ELK3) was 1.24 fold enrichment (6-mer frequency, TF over GST control). For the same sequence, the binding signal (FEV) was 1.17 fold enrichment (6-mer frequency, TF over GST control), the binding signal (ETV5) was 1.25 fold enrichment (6-mer frequency, TF over GST control) and the binding signal (HSF1) was 1.05 fold enrichment (6-mer frequency, TF over GST control). For the same sequence, the binding signal (SPIC) was 1.15 fold enrichment (6-mer frequency, TF over GST control), the binding signal (ELF4) was 1.25 fold enrichment (6-mer frequency, TF over GST control) and the binding signal (ELK4) was 1.17 fold enrichment (6-mer frequency, TF over GST control). For the same sequence, the binding signal (ETV2) was 1.18 fold enrichment (6-mer frequency, TF over GST control), the binding signal (ELF3) was 1.23 fold enrichment (6-mer frequency, TF over GST control) and the binding signal (CRX) was 1.06 fold enrichment (6-mer frequency, TF over GST control). The binding signal (ETV1) was 1.19 fold enrichment (6-mer frequency, TF over GST control).
